# Compound activity deposited in PubChem by Broad Institute.
# HSF1 inh – HSF1 inhibition. hit rate 0.77% among 300,000. activity change, negative = inhibition, % at 7.5 µM (by protocol). NIH3T3-HGL HSE-luciferase, MG132-induced, luminescence 8 h; stronger effect = lower value;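 active = more than half of replicate wells show activity change below -50%, luminescence cut by over half; inconclusive = some wells, but at most half, below -50%; inactive = no replicate well below -50%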;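 note: luciferase reports HSF-1 transcriptional activity via heat shock element; 0% = median of DMSO wells and -100% = zero luminescence signal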
# HSF1 activator – increases HSF-1 driven luciferase reporter signal | NIH3T3-HGL HSF-1 luciferase reporter, MG132, 8 h; 100% = twice DMSO control signal | activation, % at 9 µM | hit rate 1.7% among 300,000;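 active = mean replicate activation of at least 50% with a set share of replicates each reaching 50%; inconclusive = only one of those two conditions met; inactive = mean below 50% and too few replicates reaching it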;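 note: 0% = median of the neutral control wells and 100% = twice that signal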
# esBAF inh – blocks esBAF chromatin remodeling in mouse ES cells; Bmi1-luciferase knock-in reporter, 24 h; 100% = twice the neutral-well signal; reporter increase, % at 12.5 µM; hit rate 2% among 350,000; AID 602393; in the data active = activation above about 40%; inconclusive = no clear call, values can overlap the other calls;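 note: 0% = median of the plate's neutral control wells and 100% = double that signal; a rise in the Bmi1 reporter signal indicates esBAF inhibition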
# MITF TRPM1 HTS – activators of MITF-driven TRPM1 promoter activity in SK-MEL-5 cells. SK-MEL-5 TRPM1-promoter luciferase, 24 h; % of positive control, neutral wells = 0. activation, % at 12.5 µM. hit rate 0.75% among 300,000. AID 588334;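 active = mean activation of at least 80% with every replicate also reaching 80%; inconclusive = mean reaches 80% but some replicate falls short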;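 note: 0% = neutral control wells and 100% = parthenolide positive control wells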
# Wnt bcat act – Wnt/beta-catenin pathway activation | AID 743398 | activation, % at 9.35 µM | Wnt/beta-catenin reporter cell assay, activator, plate reader | hit rate 1.2% among 300,000; in the data active = activation above about 30%, passing the limit was not always enough; inconclusive = no clear call, values can overlap the other calls;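 note: 0% = neutral control wells and 100% = positive control wells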
# An asterisk follows results filed as active; ? = inconclusive; . = no result shown. Sampled rows, rich in hits. Any-hit rate of the full collection: about 3.9%.
SMILES,HSF1 inh,HSF1 activator,esBAF inh,MITF TRPM1 HTS,Wnt bcat act
COc1cccc(S(=O)(=O)N2C[C@H](O)COC[C@H]3O[C@@H](CC(=O)Nc4ccccc4)CC[C@@H]32)c1,.,.,0,.,.
CCCC(=O)Nc1ccc2c(c1)C(=O)N(C)C[C@H](OC)[C@H](C)CN(CCc1ccccc1)[C@@H](C)CO2,.,.,0,.,.
COc1ccc(NC(=O)Nc2ccc3c(c2)C(=O)N([C@H](C)CO)C[C@H](C)[C@H](CN(C)Cc2ccc(C(=O)O)cc2)O3)cc1,.,.,1,.,.
CN(Cc1ccccc1)C(=S)NC(=O)c1ccccc1,2,28,-4,-1,0
Cc1cccc2nc(COc3ccc(-c4ccccc4)cc3)cn12,32,65*,.,.,.
COc1cccc(N2CCN(c3ncnc4c3[nH]c3ccccc34)CC2C)c1 (centres undefined),-50,-50,.,.,.
CCCC#Cc1ccc2c(c1)O[C@@H](CN(C)C)[C@@H](C)CN([C@@H](C)CO)S2(=O)=O,.,.,-3,.,.
COc1cccc(CNC(=O)C[C@@H]2C=C[C@@H](NS(=O)(=O)c3ccccc3OC)[C@H](CO)O2)c1,.,.,-3,.,.
CN(C)c1ccc(-c2csc(C(C)(O)c3ccccc3)n2)cc1 (centres undefined),.,.,56*,.,4
O=C(NN/C(=N/S(=O)(=O)c1ccc(Cl)cc1)c1ccccc1)c1cccc(Cl)c1,16,52*,36,43,33*
C[C@@H]1CCCCO[C@@H](CN(C)C(=O)CCC(F)(F)F)[C@@H](C)CN([C@@H](C)CO)C(=O)c2cc(NC(=O)c3ccccc3)ccc2O1,.,.,-10,.,.
Cc1ccc(/C=C/c2nnc(-c3ccccc3)o2)cc1,19,55*,7,57,.
Cc1ccc(OCc2cc(C(=O)NCC3COCCO3)no2)cc1C (centres undefined),3,1,.,7,0
C[C@@H]1CN([C@H](C)CO)C(=O)c2cc(C#CCN(C)C)cnc2O[C@@H]1CN(C)Cc1ccccc1F,.,.,1,.,.
CCN(C(=O)COC(=O)c1cc(-c2ccc3cc(OC)ccc3c2)nc2ccccc12)C1CCS(=O)(=O)C1 (centres undefined),36,70*,.,.,.
COc1cc(Cl)ccc1OCc1cc(C(=O)N2CCN(C3CCCCC3)CC2)no1,.,.,24,.,6
COc1cc2[nH]c(=S)n(Cc3ccco3)c(=O)c2cc1OC,77,140*,-5,-2,.
C[C@@H]1CN([C@H](C)CO)C(=O)c2cccc(NC(=O)c3nc4ccccc4s3)c2O[C@@H]1CN(C)S(=O)(=O)c1ccc(F)cc1,.,.,-9,.,.
CC(C)(C)S(=O)(=O)c1cnc(-c2ccccn2)nc1N,3,1,.,2,4
CCOC(=O)c1c(-c2ccccc2)cn2c(C)cc(C)nc12,24,59*,63*,67,23
O=C(C[C@@H]1C[C@H]2c3cc(NC(=O)c4ccc5c(c4)OCO5)ccc3O[C@H]2[C@@H](CO)O1)NCc1cccnc1,.,.,-2,.,.
CCC(=O)N1[C@H](CO)[C@H]2c3ccccc3N(C(=O)Nc3ccccc3Cl)C[C@H]21,.,.,0,.,.
COc1cc(/C=C/C(=O)c2c(O)ccc3c(C)cc(=O)oc23)ccc1O,73,113*,14,-1,.
O=C(COc1ccc(Br)cc1CO)Nc1ccccc1,10,21,56*,.,31*
Brc1cc2c(cc1/C=N/Nc1nc3ccccc3s1)OCO2,19,21,68*,.,.
SMILES,HSF1 inh,HSF1 activator,esBAF inh,MITF TRPM1 HTS,Wnt bcat act
COc1ccc(O)c(C(=O)c2cnn(-c3ccccc3)c2)c1,18,44,53*,32,-2
O=C(NCc1ccco1)Nc1ccc(Br)cc1Cl,14,30,?,91*,.
CO[C@H]1CN(C)C(=O)c2ccc(NS(C)(=O)=O)cc2OC[C@@H](C)N(Cc2cccnc2)C[C@H]1C,.,.,2,.,.
COc1ccc(OCCN2C(=O)c3cccc(N)c3C2=O)cc1,39,59*,38,88*,2
C[C@H](CO)N1C[C@H](C)[C@@H](CN(C)C(=O)Nc2ccccc2)OCCCC[C@H](C)Oc2ccc(NS(=O)(=O)c3ccc(F)cc3)cc2C1=O,.,.,1,.,.
COc1ccc(C(=O)/C=C/Sc2nc3ccccc3o2)cc1,73,93*,.,.,0
